# “And” between values parts separate entries of the source, which are not always exact repeats. Equal values may be shown once. The campaign covered roughly 360,000 compounds. About 11,000 (3.1%) were called active. Rule as the data show it: active = activity change below about -30%; inactive = the rest. This excerpt belongs to a sample that is enriched for actives.
# Molecular target: D(1A) dopamine receptor (Homo sapiens) (UniProt P21728)
# Test: Antagonist of Human D 1 Dopamine Receptor: qHTS
# Details: HEK293 TREx D1 cells, calcium flux, dopamine EC80; at 10 µM; active compounds read low
# Summary of the method: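 After overnight tetracycline induction at 30 C, force-coupled D1 HEK293 cells took up a no-wash calcium dye at room temperature. Compounds were added and monitored 180 s, and the response to EC80 dopamine was then recorded.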
# % is scaled to controls: 0 for no effect and ±100 for the full control effect.
# D(1A) dopamine receptor (Homo sapiens), sequence (P21728 whole entry, looked up): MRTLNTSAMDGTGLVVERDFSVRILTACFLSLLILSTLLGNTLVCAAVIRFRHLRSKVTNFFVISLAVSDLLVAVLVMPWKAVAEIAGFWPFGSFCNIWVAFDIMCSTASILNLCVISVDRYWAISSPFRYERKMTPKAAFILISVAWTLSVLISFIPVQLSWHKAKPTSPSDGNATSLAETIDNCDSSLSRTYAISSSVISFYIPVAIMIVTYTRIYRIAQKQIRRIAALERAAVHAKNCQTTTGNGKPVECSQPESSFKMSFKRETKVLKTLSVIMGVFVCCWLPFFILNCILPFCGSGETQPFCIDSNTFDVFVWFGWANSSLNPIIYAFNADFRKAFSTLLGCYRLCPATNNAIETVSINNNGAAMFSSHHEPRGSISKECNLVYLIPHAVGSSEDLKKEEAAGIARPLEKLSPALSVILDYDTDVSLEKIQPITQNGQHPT
row,SMILES,"activity change, negative = inhibition"
1,Cn1c(Cn2nnc3ccccc32)nnc1SCC(=O)c1ccccc1F,-30.4% (active)
2,CCN1CCN(CCCNC(=O)c2ccc3c(c2)sc2nc(-c4ccc(OC)cc4)cn23)CC1,-14.6% (inactive)
3,CCOC(=O)c1c(NC(=O)COc2cc(C)ccc2C(C)C)sc(C)c1C,8.46% (inactive)
4,COc1ccc(-c2nc(C)c(CCNC(=O)c3ccc(C(F)(F)F)cc3)s2)cc1OC,-4.09% (inactive)
5,CC(C)C(=O)Nc1nc2c(s1)CC(C(C)(C)C)CC2 (stereo not given),7.11% (inactive)
6,Cc1cccc(NC(=O)c2nnn(CC(=O)Nc3ccc(C(C)C)cc3)c2N)c1C,5.98% (inactive)
7,O=C(COC(=O)Cc1ccccc1F)NCCc1ccccc1,-27% (inactive)
8,COc1ccccc1CNS(=O)(=O)c1cc2c3c(c1)CCC(=O)N3CCC2,-53% (active)
9,COc1ccc(Cl)cc1NC(=O)Cn1c(=O)c2ccccc2n2nncc12,3.48% (inactive)
10,CN(C)CCCn1c(-c2ccc(Cl)cc2)csc1=Nc1ccccc1,-34.7% (active)
11,C=CCOc1ccc(Cl)cc1CNCCCN1CCOCC1,-32.4% (active)
12,CCCCOc1ccc(C(=O)Nc2cccc(-c3nc4ccccc4o3)c2C)cc1,-0.438% (inactive)
13,Cc1ccccc1NC(=O)Cn1cc(C(=O)c2cccs2)c2ccccc21,-14.9% (inactive)
14,N=c1n(Cc2ccc(Cl)cc2)c2ccccc2n1CC(O)c1ccco1 (stereo not given),-51.9% (active)
15,CN1CCN(C(=O)/C(=C\c2cccs2)NC(=O)c2cccs2)CC1,-40.4% (active)
16,O=C(Nc1ccccc1F)C(c1ccccc1)N1Cc2ccccc2C1=O (stereo not given),-0.199% (inactive)
17,COc1ccc(S(=O)(=O)Nc2cc3c(C(=O)OC(C)C)c(C)oc3c3ccccc23)cc1,-3.34% (inactive)
18,Cc1ccn(CC(=O)N2N=C(C(F)F)CC2(O)C(F)F)n1 (stereo not given),3.73% (inactive)
19,COc1cc(OC)c(-n2c(C)cc(C=O)c2C)cc1Cl,14.6% (inactive)
20,O=C(Nc1cccc(Cl)c1)Nc1ccccc1NS(=O)(=O)c1cccs1,-42.1% (active)
21,Cc1ccc(-c2cn3c(n2)sc2cc(C(=O)NCCCc4ccccc4)ccc23)cc1,7% (inactive)
22,COc1ccc(CNS(=O)(=O)c2cc3c4c(c2)CCN4C(=O)CC3)cc1,-7.89% (inactive) and -23.2% (inactive)

row,SMILES,"activity change, negative = inhibition"
1,CCN(CCCNC(=O)c1cc2cc3cc(OC)ccc3nc2s1)c1ccccc1,-2.73% (inactive)
2,Cn1nnnc1SCCNCc1ccc(Cl)c(Cl)c1,-61.6% (active)
3,NC(=O)C1(C(N)=O)OC1c1ccc(Cl)cc1Cl (stereo not given),-18.1% (inactive)
4,CCOC(=O)c1cc(-c2ccccc2)n(-c2cccc(C(=O)Nc3cc(OC)cc(OC)c3)c2)c1C,-24.9% (inactive)
5,O=C(c1ccccc1F)N1CCC(c2nc3c(nnn3Cc3cccc(F)c3)c(=O)[nH]2)CC1,0.447% (inactive)
6,O=S(=O)(Nc1cc(S(=O)(=O)N2CCOCC2)ccc1N1CCCC1)c1cccs1,-6.97% (inactive)
7,CCOc1cccc2c1N[C@@H](c1ccc(C(=O)O)cc1)[C@H]1CC=C[C@@H]21,-19.7% (inactive)
8,CCOC(=O)c1c(NC(=O)c2ccc(S(=O)(=O)N(C)CC3CCCO3)cc2)sc2c1CC(C)(C)NC2(C)C (stereo not given),-2.75% (inactive)
9,CCOc1ccc(C(=O)Nc2ccc(S(=O)(=O)NCC3CCCO3)cc2)cc1OCC (stereo not given),-38.2% (active)
10,COC(=O)c1ccc(NC(=O)c2ccccc2NS(=O)(=O)c2ccccc2)cc1,-42.5% (active)
11,O=C(NCc1ccco1)C1CCCN(S(=O)(=O)c2cnc[nH]2)C1 (stereo not given),6.39% (inactive)
12,Cc1ccc2nc(NC(=O)C3CCN(S(=O)(=O)c4ccc5c(c4)oc(=O)n5C)CC3)sc2c1,-9.2% (inactive)
13,COc1ccc(C(=O)CCc2ccccc2O)c(OC)c1,-22.2% (inactive)
14,CCOC(=O)c1ccc(NC(=O)c2ncn(-c3ccccc3)n2)cc1,-18.3% (inactive)
15,Cc1[nH]n(C)c(=O)c1N=Nc1ccc(S(C)(=O)=O)cc1,-33.8% (active)
16,CCOC(=O)C1CCCN(CC(=O)Nc2cc(C)c3c(=O)oc4ccccc4c3n2)C1 (stereo not given),-9.54% (inactive)
17,COc1ccc(-c2[nH]c3c(c2-c2c(-n4cccc4)n(C)c(=O)n(C)c2=O)c(=O)n(C)c(=O)n3C)cc1,1.12% (inactive)
18,O=C(CSc1nnc(C2CC2)n1Cc1ccccc1)Nc1cccnc1Cl,8.52% (inactive)
19,CC(NC(=O)c1cc(=O)[nH]c2ccccc12)c1ccc(F)cc1F (stereo not given),-0.391% (inactive)
20,COC(=O)c1cc(Oc2ccc(S(=O)(=O)N3CCOCC3)cc2[N+](=O)[O-])cc(C(=O)OC)c1,-38.9% (active)
21,O=C(NCc1ccc(F)cc1)c1ccc(Cn2c(SCc3ccc(F)cc3)nc3cccnc32)cc1,-10.7% (inactive)
22,CC(=O)c1ccc(NC(=O)c2nc3nc(C)cc(C(F)F)n3n2)cc1,6.33% (inactive)

row,SMILES,"activity change, negative = inhibition"
1,CCCN(CC1COc2ccccc2O1)C(=S)Nc1ccc(C)cc1 (stereo not given),-12.3% (inactive)
2,CC(C)(C)NCCCOc1ccc(Cl)cc1C(C)(C)C,-4.49% (inactive)
3,COc1ccc(CCNc2nc3c(-c4cccc(F)c4)nnn3c3ccccc23)cc1OC,1.83% (inactive)
4,COc1ccc(NC(=O)c2ccco2)cc1NC(=O)c1ccc(C#N)cc1F,-1.13% (inactive) and -9.12% (inactive)
5,CCC(=O)N1CCc2cc(Br)cc(S(=O)(=O)NCc3ccc(Cl)cc3)c21,4.98% (inactive)
6,Cn1ncc(N2CCN(S(=O)(=O)c3ccc(Br)cc3)CC2)c(Cl)c1=O,-30.4% (active)
7,Cn1nc(C(F)(F)F)c(-c2ccc(F)cc2)c1NC(=O)CSCC(=O)O,8.45% (inactive)
8,O=C(CCC1N=C2c3ccccc3N=C(SCc3ccccc3F)N2C1=O)NCCc1ccccc1 (stereo not given),14.5% (inactive)
9,Cc1ccc(NS(=O)(=O)c2ccc(C(=O)NCCCN3CCOCC3)cc2)cc1,26.5% (inactive)
10,CCc1ccc(NC(=O)CN2C(=O)C(c3ccccc3)=NC23CCCCCC3)cc1,-6.53% (inactive)
11,CCOc1cc(C2C(C(=O)OC)=CN(C3CCCC3)C=C2C(=O)OC)cc(Br)c1O,-30.9% (active)
12,CC(=O)c1cc(C#N)c(N2CCCCC2)nc1C,-36.9% (active)
13,CCCCN(CC)C(=O)c1ccc2c(c1)OCO2,-2.46% (inactive)
14,COc1ccc(N2CCN(S(=O)(=O)c3ccc(-c4coc(C)n4)cc3)CC2)cc1,3.09% (inactive)
15,Cc1cccc(NC(=O)N2CCN(C)c3ncccc32)c1C,-0.945% (inactive)
16,CCOc1ccc(NC(=O)Cn2cc(C(=O)c3ccc(C)cc3)c(=O)c3cc4c(cc32)OCCO4)cc1,4.79% (inactive)
17,Cc1ccc(S(=O)(=O)N(CC(=O)NCc2ccco2)c2ccccc2C)cc1,-44.4% (active)
18,CC1=C(c2ccc(C)cc2)S(=O)(=O)NC1=NCCCN1CCN(c2cc(C)ccc2C)CC1,10.4% (inactive)
19,COc1cc(C(=O)NCc2ccc3c(c2)cc(C)n3C)cc(OC)c1OC,-1.99% (inactive)
20,CCOc1cc(C(=S)N2CCOCC2)ccc1O,-0.874% (inactive)
21,CCOC(=O)c1cc2c(=O)n3ccccc3nc2n(Cc2ccco2)c1=NC(=O)c1ccc(F)cc1,-29.5% (inactive)
22,COC(=O)c1sccc1S(=O)(=O)N(CC(=O)Nc1ccc(C)c(F)c1)c1ccc(C)c(C)c1,-13.6% (inactive)

row,SMILES,"activity change, negative = inhibition"
1,O=C(OCCN=C1NS(=O)(=O)c2ccccc21)c1cccc([N+](=O)[O-])c1,-6.81% (inactive)
2,CCc1ccccc1NC(=O)N1CCN(C(=O)c2nsc3ccccc23)CC1,5.59% (inactive)
3,COc1ccc(OC)c(-n2nnc3c(sc4nc(C)c(Br)c(C)c43)c2=O)c1,-6.84% (inactive)
4,COC(=O)c1c(C)[nH]c(C(=O)/C=C/c2ccc(Cl)cc2)c1C,-47.4% (active)
5,CSc1nn(Cc2cccc(C)c2)c(N)c1S(=O)(=O)c1ccccc1,-16.3% (inactive)
6,CC(=O)Nc1cc(C(=O)NCc2ccc(F)cc2Cl)ccc1Sc1ccc(Cl)cc1,9.87% (inactive)
7,O=C(C1CCC1)N1CCN(c2ccccc2)CC1,6.47% (inactive)
8,CCC(=O)N1c2ccccc2CC1C(=O)N1CCN(c2ccccc2)CC1 (stereo not given),-1.25% (inactive)
9,Nc1cc(N)nc(SCC(=O)Nc2cccc(S(=O)(=O)N3CCCCC3)c2)n1,-7.32% (inactive)
10,CCS(=O)(=O)n1nc(-c2ccc(OC)cc2)nc1SC,-19.3% (inactive)
11,CC(=O)c1cccc(NC(=O)CSc2nc3c(c(=O)[nH]2)CCC3)c1,-6.03% (inactive)
12,COc1ccc(C2=NC3(CCCCC3)N(CC(=O)Nc3ccc(C(C)C)cc3)C2=O)cc1,-5.42% (inactive)
13,COc1cc(Cl)c(S(=O)(=O)N2CCN(Cc3ccc4c(c3)OCO4)CC2)cc1Cl,4.53% (inactive)
14,CCCS(=O)(=O)Nc1cccc(-c2cn3ccsc3n2)c1,-4.71% (inactive)
15,O=C(Cn1c(=O)n(Cc2ccccc2)c(=O)c2sc3ccccc3c21)Nc1ccccc1F,0.434% (inactive)
16,CCn1c(C(=O)Nc2cc(Cl)ccc2C)cc2sc(Cl)cc21,-0.309% (inactive)
17,CC(=O)NNC1=Nc2ccccc2N(C)C(C)C1 (stereo not given),3.33% (inactive)
18,CC(NC(=S)Nc1ccc(OC(F)F)cc1)c1ccc(F)cc1 (stereo not given),-35.4% (active)
19,COc1cccc(CNS(=O)(=O)c2ccc3c(c2)CC(C)N3C(=O)C2CCC2)c1 (stereo not given),-10.7% (inactive) and -1% (inactive)
